Hits are enriched below; roughly 15% of the tested compounds scored in any of these assays.
HCMV antiviral: inhibitors of human cytomegalovirus; 4.5% of 410,000 active; AID 1259415; HFF cells, HCMV-luciferase reporter, 72 h; hits give low values; activity change, negative = inhibition, % at 57.5 µM; in the data active means activity change below about -60%; inconclusive means no clear call, values can overlap the other calls; inactive means above about -39%; further: on the % scale 0 is the no-effect control and ±100 the full control effect
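HFF cells seeded 16 h at 37C, treated with compounds, infected with luciferase-reporter HCMV at MOI 1 PFU/cell; luciferase read at 72 h post infection, normalized to buffer-only and Salinomycin controls.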
Sm TGR inh: blocks Schistosoma mansoni thioredoxin glutathione reductase; Q962Y6; purified TGR, DTNB reduction, TNB absorbance 405 nm; Potency, µM (highest dose often 114 µM), for the others: at the highest dose activity change, negative = inhibition, usual class: inhibitors; 3% of 360,000 active; AID 485364; further: potency means the concentration at half of the fitted maximal effect; on the % scale 0 is the no-effect control and ±100 the full control effect; nearly all actives have a fitted effect of over 60% in size
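First, TGR (20 nM dispensed) and NADPH were mixed with compound. Second, a 15 min room-temperature incubation followed. Third, further NADPH and then DTNB were added to start the reaction. Finally, TNB absorbance was monitored kinetically.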
SARS PLpro yeast: SARS-CoV PLP inhibition in yeast; S. cerevisiae expressing SARS-CoV PLpro, growth rescue; Potency, µM (doses to about 32.9 µM), without a hit: at the top dose activity, positive = growth rescue, usual class: activators; 0.19% of 330,000 active; calls by dose curve; further: potency means the concentration at half of the fitted maximal effect; 0% is about no effect; nearly all actives have a fitted effect of over 55% in size
HCV inh: blocks hepatitis C virus; Huh7.5.1 HCVcc-Cre infection, luciferase reporter, 44 h; Potency, µM (doses to about 41.8 µM), inactives show at the top dose activity change, negative = inhibition, most hits filed as inhibitors; 3.4% of 340,000 active; AID 651820; further: potency means the concentration at half of the fitted maximal effect; on the % scale 0 is the no-effect control and ±100 the full control effect
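Luciferase read-out (15 sec integration) after a 15 min room-temperature substrate step quantifies HCVcc-Cre infection. Cells, 1,000 per well, had compound added 4 h post-plating, then virus at ~0.5 moi, and were cultured 44 h.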
Pf growth 48h: inhibits P. falciparum growth in the first generation, 48 h; 5.9% of 310,000 active; P. falciparum luciferase growth in erythrocytes, 48 h; Potency, µM (series often up to 28.7 µM), for the others: at the top dose activity change, negative = inhibition, usual class: inhibitors; further: potency means the concentration at half of the fitted maximal effect; on the % scale 0 is the no-effect control and ±100 the full control effect
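Read-out is firefly luciferase luminescence from an integrated reporter in P. falciparum, so falling signal marks reduced parasite growth. Infected erythrocytes were at 2% hematocrit and 0.1% parasitemia (final) in Albumax-supplemented RPMI 1640.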
Pf growth 96h: inhibits malaria parasite growth, 96 h. Potency, µM (series often up to 28.7 µM), without a hit: at the top dose activity change, negative = inhibition, most hits filed as inhibitors. 6.9% of 320,000 active. P. falciparum luciferase reporter growth, 96 h; further: potency means the concentration at half of the fitted maximal effect; on the % scale 0 is the no-effect control and ±100 the full control effect
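P. falciparum expressing integrated firefly luciferase grown in erythrocytes (2% hematocrit, 0.05% parasitemia final) with compounds for 96 hours at 37 C, 5% CO2. Growth inhibition read as loss of luminescence after adding luciferase detection reagent.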
The depositor's hits bear a star; ? = inconclusive; . = no result given; ! = not confirmed by another sample. Unless noted, the call rests on the fitted dose curve; in most records, active means well fitted curve in the direction sought with a large enough effect; inconclusive means small, poorly fitted or top-dose-only effect, or another doubt; inactive means no such curve, though single readings can be large; an effect the other way counts as inactive or inconclusive.

SMILES | HCMV antiviral | Sm TGR inh | SARS PLpro yeast | HCV inh | Pf growth 48h | Pf growth 96h
NC(=O)[C@H]1CC2(CC(c3cccc(NC(=O)[C@H]4CCC(=O)N4)c3)=NO2)CN1C(=O)c1cc([N+](=O)[O-])cc([N+](=O)[O-])c1 (stereo partly specified) | 11 | -18% | 1% | -17% | 33% | 42%
COC1CCCN(C(=O)c2ccc3nc(Cc4cccc(Cl)c4)oc3c2)C1 (stereo unspecified) | 16 | 4% | 2% | 3% | 40% | ?
COC(=O)c1scc(-c2ccc(C)cc2)c1S(=O)(=O)Nc1ccc(NC(C)=O)cc1 | 10 | -2% | . | . | . | .
CCC(C(=O)NCCc1ccccc1)n1nc(C)c2sc3ccccc3c2c1=O (stereo unspecified) | -14 | -2% | . | . | . | .
C=CCNC(=O)Cn1c(=O)c2c(ncn2CCC(C)C)n(Cc2ccccc2)c1=O | -18 | -3% | 0% | 6% | ? | -2%
O=C1C=C(NC2=CC3OC(c4ccccc4)OCC3OC2=O)CCC1 (stereo unspecified) | 26 | 25µM* | 5% | ? | -4% | 2%
Cc1nnc(NC(=O)c2ccccc2Oc2ccccc2)s1 | -26 | 7% | 1% | -14% | -18% | 5%
NC(=O)c1ccccc1NC(=O)/C=C/C(=O)O | 4 | 3% | 1% | 18% | . | -38%
Cc1cccc(C(=O)Nc2cc(S(=O)(=O)N3CCOCC3)ccc2N2CCCCC2)c1 | ? | 9% | -3% | ? | 7.4µM* | ?
OC(CNc1ccccc1)Cn1ccc2ccccc21 (stereo unspecified) | 23 | . | -1% | 8% | -17% | -7%
CN1CCc2c(sc3c2C(=O)NC(c2ccco2)N3)C1 (stereo unspecified) | 30 | -12% | 10% | -3% | 1% | ?
COc1cccc(C(=O)NNC(=O)c2ccc(NS(=O)(=O)c3cccs3)cc2)c1OC | 23 | 0% | -1% | -5% | 2.9µM* | 2.1µM*
CC(C)c1ccc(NC(=O)Nc2nc(C(N)c3ccccc3Cl)cs2)cc1 (stereo unspecified) | -70* | . | . | . | . | .
O=C(CC(Sc1ccc(Br)cc1)C(=O)O)c1ccc(Br)cc1 (stereo unspecified) | . | 0.28µM* | -5% | . | . | ?
COc1ccccc1NC(=S)NN=C(C)c1ccccn1 | -102* | . | . | ? | . | .
COc1ccc(CCNC(=O)c2cnc3sc(N4CCOCC4)nn3c2=O)cc1 | 2 | 0% | . | . | . | .
CCOc1ccc(CCNC(=O)CCc2c(C)nc3ncnn3c2C)cc1OCC | -14 | 2% | -15% | -10% | ? | 5.9µM*
NS(=O)(=O)c1ccc(CCNCc2cc(Cl)ccc2OCc2ccccc2)cc1 | -67* | 16% | 1% | 22µM* | ? | ?
CC(=O)c1ccc(NS(=O)(=O)c2ccc3c(c2)NC(=O)CCS3)cc1 | 10 | -1% | . | . | . | .
COc1ccccc1N1CCN(S(=O)(=O)CCNC(=O)COc2ccc(C(C)C)cc2)CC1 | -21 | 2% | . | . | . | .
OC(CN1CCCCC1)Cn1c2ccccc2c2ccccc21 (stereo unspecified) | 27 | -8% | 1% | -24% | ? | -25%
O=C(Cc1ccc(Br)cc1)Nc1ccc2[nH]ncc2c1 | 34 | -7% | -2% | -25% | 47% | 7%
O=C(NC1CCCC1)C1C2C=CC(C2)C1C(=O)N1CCOCC1 (stereo unspecified) | 15 | 1% | 1% | 15% | 10% | 9.3µM*
COc1ccccc1N1CCN(C(=O)CCCCCn2c(=O)[nH]c3ccsc3c2=O)CC1 | -12 | 15% | -2% | 9% | 13µM* | 0%
COc1cccc2[nH]c3c(N4CCc5ccccc5C4)ncnc3c12 | . | -17% | 1% | 11µM* | ? | ?
SMILES | HCMV antiviral | Sm TGR inh | SARS PLpro yeast | HCV inh | Pf growth 48h | Pf growth 96h
O=C(NCc1ccc(Cl)cc1)C1CCCN(C(=O)c2cnn(-c3ccc(F)cc3)c2-n2cccc2)C1 (stereo unspecified) | 25 | -4% | . | . | . | .
Cc1cccc(Nc2c(O)nc[nH]c2=O)c1 | 7 | . | . | 3% | . | .
CCOC(=O)/C(C#N)=C/C1=C(N2CCOCC2)CC(C)(C)OC1 | 0 | 28µM* | 4% | -23% | 19% | 24%
CC(=O)Nc1ccc(NC(=O)C(C)Oc2ccccc2C(=O)NCc2ccccc2)cc1 (stereo unspecified) | -22 | 0% | 1% | -4% | ? | ?
O=C(Nc1cnn(C23CC4CC(CC(C4)C2)C3)c1)c1cnn2c(C(F)(F)F)cc(-c3ccco3)nc12 | -22 | -12% | 5% | 11µM*! | -3% | ?
O=C(c1[nH]c(C(F)(F)F)nc1-c1ccccc1)N1CCOCC1 | 10 | . | . | . | . | .
O=C(OCc1cn([C@@H]2CN(Cc3cccs3)[C@@H](c3ccc(Cl)cc3)C[C@H]2O)nn1)c1ccccc1 | 5 | . | . | . | . | .
COc1cccc(CNC(=O)CCS(=O)(=O)c2ccccc2Cl)c1 | 91 | -1% | 2% | 32% | -2% | ?
Cc1ccc(C(=O)NCc2ccc(F)cc2)cc1NC(=O)c1nsc2ccccc12 | -14 | 1% | . | . | . | .
O=c1[nH]c2cc3ccccc3cc2nc1-c1nnnn1C1CCCC1 | 0 | . | . | . | . | .
CCOc1ccccc1NC(=O)CSc1nc(=O)n(CCN2CCOCC2)c2c1CCCC2 | -81* | 5% | -5% | -11% | ? | ?
O=C1CC[C@H](C(=O)N[C@@H]2C[C@H]2c2ccccc2)N1 | . | . | . | . | 18% | 9%
CC(=O)c1ccc(-n2c(CCC(=O)O)ccc2-c2ccc(C)cc2)cc1 | . | 18µM* | 1% | 18% | 4% | -23%
COCCN=C1Sc2nc3ccc(C)cc3cc2CN1Cc1cccs1 | 21 | -23% | -2% | -24% | 0% | ?
CC(=O)c1ccc(-n2c(C)ccc2-c2ccccc2)cc1 | 40 | -32% | -14% | -3% | . | ?
Cc1ccc(S(=O)(=O)N2C[C@H]3n4c(=O)ccc(=O)n4C[C@H](OC(=O)NCC4CCCCC4)[C@@]3(O)C2)cc1 | -102* | . | . | . | . | .
COc1cccc(CNC(=O)C2CCN(S(=O)(=O)c3ccc4c(c3)NC(=O)C(C)S4)CC2)c1 (stereo unspecified) | 83 | -32% | -5% | ? | ? | ?
Cc1ccc(NS(=O)(=O)c2ccc3c(c2)NC(=O)CCS3)c(Cl)c1 | -38 | -1% | 1% | 6% | 4.7µM* | ?
CC(C)c1ccc(NC(=O)C2CCCCN2S(=O)(=O)c2ccccc2)cc1 (stereo unspecified) | ? | -3% | 6% | 22µM* | ? | ?

Screening results deposited in PubChem by National Center for Advancing Translational Sciences (NCATS).
